Results on 40 compounds are retold here after PubChem BioAssay (Tox21).

Each structure is given as a SMILES string. “And” between values parts separate entries of the source, which are not always exact repeats. Identical values can stand only once. Results filed as inconclusive are left out. Unmarked numbers belong to inactive results. The source made the active and inactive calls. Calls come from the whole dose curve.
% is set by controls: 0 for no effect and ±100 for the full control effect; potency is the fitted concentration of half-maximal effect.

This experiment can be described thus: qHTS assay to identify small molecule antagonists of the sonic hedgehog signaling (Shh) pathway (AID 1259369). Note: nearly all actives have a fitted effect of over 45% in size. The note with it: NIH/3T3 Gli1-Luc reporter, Shh antagonist, luminescence 24 h; series mostly up to 92.4 µM; activity change, negative = inhibition: at the top concentration. The source says: U.S. Tox21 Program National Center for Advancing Translational Sciences [NCATS] NIH Chemical Genomics Center [NCGC] U.S. Environmental Protection Agency [EPA] National Institutes of Environmental Health Sciences [NIEHS] National Toxicology Program [NTP] U.S. Food and Drug Administration [FDA] Tox21 Assay Overview: The sonic hedgehog (Shh) pathway is essential for normal embryonic development. Dysregulation of the Shh pathway can cause severe developmental defects in organs. Therefore chemicals that interfere with the pathway are potential developmental toxicants. A cell line designated 3T3Gli1-Luc (DMB/OARSA/CFSAN/FDA, Laurel, MD), a NIH/3T3 derived clone containing stably integrated Gli1-Luc reporter is used to detect chemical interference of the Shh pathway, by changes in the expression of the firefly Luc gene under the control of the Gli1 transcriptional response element. This cell line was used to screen Tox21 libraries for identifying and prioritizing the potential developmental toxicants that interfere Shh pathway. Conditioned medium-stimulated mode was used to screen for chemicals inhibiting Shh signaling.
Tox21 Assay Protocol Summary: 3T3 Gli1-Luc cells were dispensed at 2,000 per well in 5uL of culture medium into white solid bottom 1536-well plates (Greiner Bio-One, Monroe, NC) using a Multidrop Combi (Thermo Scientific, Waltham, MA) dispenser. The assay plates were incubated at 37 C and 5% CO2 for 4hr, and then 23nL of compounds dissolved in DMSO and positive control were transferred using a Pintool station (Wako, San Diego, CA). The compound transfer was followed by the addition of 1ul conditioned medium or assay buffer using two separate tips of Flying Reagent Dispenser (FRD, Aurora Discovery, San Diego, CA). The assay plates were incubated at 37C and 5% CO2 for 24hr. For luciferase read, 4uL of Amplite Luciferase reporter gene assay reagent (AAT Bioquest, Inc. Sunnyvale, CA) was added to each well of the assay plates using FRD and incubated at room temperature for 30min. The luminescence signal was measured using a ViewLux plate reader (Perkin Elmer, Shelton, CT).
A general note: qHTS replaces the single test concentration by a dilution series.
As to `O=C(Nc1cccc2c(=O)cc(-c3nn[nH]n3)oc12)c1ccc(OCCCCc2ccccc2)cc1`, the “activity change, negative = inhibition” value is -30.4% [at 42.5 µM].

In the case of `Cc1cc(C)cc(N)c1`, the “activity change, negative = inhibition” value was 4.76%.

Take `C(=C\c1ccccc1)/c1ccccc1`: the “activity change, negative = inhibition” value was 25.2%.

Regarding `CCC(OCCCOC)OC(C)=O` (stereo not given), the “activity change, negative = inhibition” value was 0.825%.

In the case of `O=C(CCCN1CC=C(n2c(=O)[nH]c3ccccc32)CC1)c1ccc(F)cc1`, the “activity change, negative = inhibition” value is -5.82% [at 42.5 µM].

For `O=C(/C=C/c1ccc(O)c(O)c1)O[C@@H]1C[C@@](OC(=O)/C=C/c2ccc(O)c(O)c2)(C(=O)O)C[C@@H](O)[C@@H]1O`, the “activity change, negative = inhibition” value is 11.9% [at 42.5 µM].

Regarding `C[C@@H]1CN(CCCn2c3ccccc3c3ccccc32)C[C@H](C)N1`, the Potency is 10.6 µM (active).

For `CC(C)(C)C(=O)C(=O)O`, the “activity change, negative = inhibition” value was 17.3%.

Consider `Nc1nc2ccc([N+](=O)[O-])cc2s1`, for which the Potency was 48.6 µM (active).

For the compound `O=C(O)c1cccc(-c2noc(-c3ccccc3F)n2)c1`, the Potency is 0.237 µM (active).

`CCC1CO1` (stereo not given): the “activity change, negative = inhibition” value is 19.8%.

For `C[C@@H](O)[C@H]1C(=O)N2C(C(=O)O)=C([C@H]3CCCO3)S[C@H]12`, the “activity change, negative = inhibition” value is 8.29% [at 42.5 µM].

On to `CCOC(=O)c1ccc(OCCN2C[C@H](O)[C@@H](O)[C@H](O)[C@H]2CO)cc1`, for which the “activity change, negative = inhibition” value is 11.8% [at 42.5 µM].

With `COC(=O)c1nc(Cl)c(Cl)nc1N`, the Potency is 0.75 µM (active).

On to `CC(=O)N/N=C/c1ccc([N+](=O)[O-])o1`, for which the Potency was 26.6 µM (active).

As for `CCCCN(CCCC)C(C(N)=O)c1ccc(OC)cc1` (stereo not given), the “activity change, negative = inhibition” value was -18.2% [at 42.5 µM].

For `c1ccc2c(c1)CCc1ccccc1N2`, the Potency entry was “inactive”.

Regarding `NC(=O)c1ccncc1`, the “activity change, negative = inhibition” value was 13.1%.

On to `CS(=O)(=O)c1ccc(-c2cn3ccccc3n2)cc1`, for which the Potency was 33.5 µM (active).

As for `Nc1cccc2c1CN(C1CCC(=O)NC1=O)C2=O` (stereo not given), the “activity change, negative = inhibition” value was 1.76% [at 42.5 µM].

As to `c1cc(N(CC2CO2)CC2CO2)ccc1Cc1ccc(N(CC2CO2)CC2CO2)cc1` (stereo not given), the Potency is 15.4 µM (active).

Consider `CC1=Nc2ccc3ccccc3c2C1(C)C`, for which the Potency was 30.6 µM (active).

With `Cc1cc(C)c(N)cc1C`, the “activity change, negative = inhibition” value is 16.3%.

For the compound `CC(=O)OCC(=O)NCCCOc1cccc(CN2CCCCC2)c1`, the “activity change, negative = inhibition” value is -9.24% [at 42.5 µM].

`CCCC(=O)C(=O)O`: the “activity change, negative = inhibition” value is 0.698%.

Take `O=C1c2ccccc2C(=O)c2c(O)c(O)cc(O)c21`: the “activity change, negative = inhibition” value was 11.7%.

For the compound `Clc1ccc(Nc2nnc(Cc3ccncc3)c3ccccc23)cc1`, the Potency is 1.19 µM (active).

As for `CN1C(=O)c2ccccc2C1=O`, the Potency is 43.3 µM (active).

For `C=C/C(C)=C/C/C=C(\C)CCC=C(C)C`, the Potency is 27.3 µM (active).

Consider `CC[C@]1(O)C[C@H]2CN(CCc3c([nH]c4ccccc34)[C@@](C(=O)OC)(c3cc4c(cc3OC)N(C=O)[C@H]3[C@@](O)(C(=O)OC)[C@H](OC(C)=O)[C@]5(CC)C=CCN6CC[C@]43[C@@H]65)C2)C1`, for which the Potency was 0.0266 µM (active).

On to `C[C@@]12CCC[C@H]1[C@@H]1CC[C@H]3C[C@@H](O)CC[C@]3(C)[C@H]1CC2`, for which the Potency was 23.7 µM (active).

For `CCC(=O)OC`, the “activity change, negative = inhibition” value was 14.7%.

`OC1(c2ccccc2)CCNCC1`: the “activity change, negative = inhibition” value is 17.4% [at 42.5 µM].

`Cc1ccco1`: the “activity change, negative = inhibition” value was 1.64%.

Take `Cc1cccc(N(C)C(=S)Oc2ccc3c(c2)CCC3)c1`: the “activity change, negative = inhibition” value was -30.7% [at 42.5 µM].

Regarding `O=C(/C=C/c1ccccc1)OCCc1ccccc1`, the “activity change, negative = inhibition” value was 68%.

On to `Cc1cc(O)c(C)c(C)c1O`, for which the “activity change, negative = inhibition” value was 13.4% [at 42.5 µM].

Turning to `O=c1c(O)c(-c2ccc(O)cc2)oc2cc(O)cc(O)c12`, the Potency is 21.6 µM (active) and 26 µM (active).

On to `CC(C)=CCC/C(C)=C/CC/C(C)=C/C(=O)OCC(=O)[C@@]1(O)CC[C@H]2[C@@H]3CCC4=CC(=O)C=C[C@]4(C)[C@H]3[C@@H](O)C[C@@]21C`, for which the Potency is 8.41 µM (active).

Turning to `C=C1C[C@@]23CC[C@H]4[C@@](C)(CCC[C@@]4(C)C(=O)O[C@@H]4O[C@H](CO)[C@@H](O)[C@H](O)[C@H]4O)[C@@H]2CC[C@]1(O[C@@H]1O[C@H](CO)[C@@H](O)[C@H](O[C@@H]2O[C@H](CO)[C@@H](O)[C@H](O)[C@H]2O)[C@H]1O[C@@H]1O[C@H](CO)[C@@H](O)[C@H](O)[C@H]1O)C3`, the “activity change, negative = inhibition” value was -0.956%.
